Results: PubChem BioAssay (EPA / NIEHS)
Values joined by “and” are separate entries in the source; they are usually repeats but may differ in a detail not shown here. Equal values may be shown once. Inconclusive results are not listed. Some structures have more than one record in an assay (separate samples or runs), and their calls can disagree. Active and inactive are the calls of the source. The calls were made as follows, unless noted: active = hit-call score of the fitted dose curve at least 0.9, where 1 is the maximum; inactive = score below 0.9.

Assays:
[1] = read-out: Monokine induced gamma interferon (MIG), CXCL9 (gene 4283); test: BSK_3C_MIG: BioMAP Diversity Plus: 3C Assay for Monokine induced gamma interferon (MIG) Biomarker Activity (AID 2283021); details: primary human endothelial cells (HUVEC); actives raise or lower the signal;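 as to AC50: MIG protein level measured by immunoassay in the treated endothelial cultures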
Method in brief: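 HUVEC primary endothelial cultures dosed with chemical; MIG quantified by ELISA at 24 h. Data fitted bidirectionally against DMSO control, with parallel SRB total-protein staining for cytotoxicity.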

[2] = molecular target: human Vitamin D Receptor (VDR), VDR (gene 7421) (UniProt P11473); test: ATG_VDR_TRANS: Attagene TRANS-FACTORIAL HepG2 Assay for human Vitamin D Receptor (VDR) (AID 2283022; active = hit-call score of the fitted dose curve at least 0.9, where 1 is the maximum)
Sequence of human Vitamin D Receptor (VDR), VDR (gene 7421) (P11473 whole entry, looked up, the tested form may be a part): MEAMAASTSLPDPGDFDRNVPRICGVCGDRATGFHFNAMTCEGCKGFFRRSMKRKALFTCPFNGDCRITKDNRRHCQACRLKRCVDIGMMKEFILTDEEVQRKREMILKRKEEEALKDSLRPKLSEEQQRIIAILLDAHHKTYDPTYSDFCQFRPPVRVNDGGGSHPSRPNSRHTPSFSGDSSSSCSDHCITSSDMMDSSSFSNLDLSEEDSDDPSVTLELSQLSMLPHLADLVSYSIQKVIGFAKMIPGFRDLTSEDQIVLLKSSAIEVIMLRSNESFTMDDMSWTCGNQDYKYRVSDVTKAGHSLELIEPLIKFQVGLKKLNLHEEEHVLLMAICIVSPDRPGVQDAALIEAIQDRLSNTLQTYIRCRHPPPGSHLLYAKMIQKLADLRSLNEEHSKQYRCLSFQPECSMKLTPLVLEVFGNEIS
Method in brief: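 RT-PCR/capillary electrophoresis read-out of reporter mRNA induction in transiently transfected HepG2; 24 h dosing; chimeric NR-Gal4 (TRANS format); gain-of-signal fit against DMSO baseline.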

[3] = BSK_3C_SRB: Viability Assessment in the BioMAP Diversity Plus: 3C Assay (AID 2283023); details: primary human endothelial cells (HUVEC);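 also: cells read 24 h after compound dosing; fitted both ways against DMSO so a hit may be signal rise or drop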
Method in brief: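 HUVEC, 24 h post-dose; 10% TCA fix, 0.1% SRB stain, A560 nm. Bidirectional curve fit vs DMSO negative control.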

[4] = read-out: Matrix Metallopeptidase 1 (MMP1), MMP1 (gene 4312); test: BSK_BE3C_MMP1: BioMAP Diversity Plus: BE3C Assay for Matrix Metallopeptidase 1 (MMP1) Biomarker Activity (AID 2283024); details: primary human bronchial epithelial cells; actives raise or lower the signal
Method in brief: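 Human primary bronchial epithelial cells (BE3C system) dosed for 24 h; MMP-1 quantified by ELISA. Bidirectional fit against DMSO; cytotoxicity tracked in parallel cultures by SRB total-protein staining.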

[5] = read-out: Pselectin, SELP (gene 6403); test: BSK_4H_Pselectin: BioMAP Diversity Plus: 4H Assay for Pselectin Biomarker Activity (AID 2283026); details: primary human endothelial cells (HUVEC); actives raise or lower the signal
Method in brief: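 Primary human umbilical vein endothelial cells were treated 24 h, and cell-surface P-selectin was then quantified by ELISA. Bidirectional fit versus DMSO; cytotoxicity checked in parallel cultures by SRB total-protein staining.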

[6] = BSK_4H_SRB: Viability Assessment in the BioMAP Diversity Plus: 4H Assay (AID 2283027); details: primary human endothelial cells (HUVEC);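 also: cells exposed to compound for 24 h before staining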;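 as to AC50: curves fitted both ways versus DMSO so AC50 may be loss or gain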
Method in brief: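 Human umbilical vein endothelial cells were dosed with chemical and, after 24 h, fixed with 10% TCA, stained with 0.1% sulforhodamine B, and read at 560 nm to give total protein as a cytotoxicity measure. Bidirectional fitting relative to DMSO control.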

[7] = BSK_BE3C_SRB: Viability Assessment in the BioMAP Diversity Plus: BE3C Assay (AID 2283028); details: primary human bronchial epithelial cells;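 as to AC50: fitted both ways so AC50 may mark signal gain or loss versus DMSO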
Method in brief: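 Primary human bronchial epithelium; chemical dosing, 24 h; 10% TCA fix, 0.1% SRB stain, A560; bidirectional fit vs DMSO baseline.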

[8] = read-out: Thrombomodulin, THBD (gene 7056); test: BSK_3C_Thrombomodulin: BioMAP Diversity Plus: 3C Assay for Thrombomodulin Biomarker Activity (AID 2283029); details: primary human endothelial cells (HUVEC); actives raise or lower the signal
Method in brief: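 Human umbilical vein endothelial cells were exposed to chemicals for 24 h; cell-surface thrombomodulin quantified by ELISA, with bidirectional fitting against DMSO baseline.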

[9] = read-out: Urokinase-type plasminogen activator receptor (uPAR), PLAUR (gene 5329); test: BSK_4H_uPAR: BioMAP Diversity Plus: 4H Assay for Urokinase-type plasminogen activator receptor (uPAR) Biomarker Activity (AID 2283030); details: primary human endothelial cells (HUVEC); actives raise or lower the signal
Method in brief: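 HUVEC, 24 h post-dose; uPAR by ELISA; bidirectional fit vs DMSO baseline.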

[10] = BSK_3C_Vis: BioMAP Diversity Plus: 3C Assay for Morphology Visualization (AID 2283025); details: primary human endothelial cells (HUVEC);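 also: fitted both ways so gain or loss versus DMSO counts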;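 as to AC50: light microscopy image of cell morphology used as background control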
Method in brief: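 Human umbilical vein endothelial cell morphology was inspected by light microscopy 24 h after chemical dosing; scored bidirectionally relative to DMSO.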

Row | Structure (SMILES) | outcome [1] | outcome [2] | AC50 [3] | outcome [4] | AC50 [5] | AC50 [6] | outcome [7] | outcome [8] | AC50 [9] | outcome [3] | outcome [5] | outcome [6] | outcome [9] | outcome [10] | AC50 [1] | AC50 [4] | AC50 [7] | AC50 [8] | AC50 [10]
1 | CC(=O)NC1(c2cccc(F)c2)CCN(CC[C@@]2(c3ccc(Cl)c(Cl)c3)CN(c3ccccc3)C(=O)CO2)CC1 | inactive | inactive | 21.6 µM (active) | inactive | 20.4 µM (active) | 20.3 µM (active) | inactive | inactive | 16.6 µM (active) | – | – | – | – | – | – | – | – | – | –
2 | CCCCC(CC)COC(=O)CCCCC(=O)OCc1ccccc1 (stereo not given) | inactive | inactive | – | inactive | – | – | inactive | inactive | – | inactive | inactive | inactive | inactive | – | – | – | – | – | –
3 | CC(O)CO (stereo not given) | inactive | inactive | – | inactive | – | – | inactive | inactive | – | inactive | inactive | inactive | inactive | inactive | – | – | – | – | –
4 | CC(=O)CC(C)(C)O | inactive | inactive | – | inactive | – | – | inactive | inactive | – | inactive | inactive | inactive | inactive | inactive | – | – | – | – | –
5 | CC[C@H](c1ccc(O)cc1)[C@@H](CC)c1ccc(O)cc1 | – | inactive | 27.9 µM (active) | – | 20.3 µM (active) | 30.6 µM (active) | – | – | 26 µM (active) | – | – | – | – | – | 37.4 µM (active) | 38 µM (active) | 35.8 µM (active) | 31 µM (active) | –
6 | OCCC(F)(F)C(F)(F)C(F)(F)C(F)(F)C(F)(F)C(F)(F)F | inactive | – | 57.7 µM (active) | inactive | 46.8 µM (active) | – | inactive | inactive | – | inactive | inactive | inactive | inactive | – | 44.8 µM (active) and 45.3 µM (active) | – | – | – | –
7 | CCCOC(=O)c1ccc(O)cc1 | inactive | inactive | – | inactive | – | – | inactive | inactive | – | inactive | inactive | inactive | inactive | inactive | – | – | – | – | –
8 | NC(=O)N1C(=O)C(C(=O)c2cc(Cl)cs2)c2cc(F)c(Cl)cc21 (stereo not given) | inactive | inactive | 14 µM (active) | – | 11.4 µM (active) | 15.2 µM (active) | – | inactive | 12.7 µM (active) | – | – | – | – | – | – | 2.77 µM (active) | 9.99 µM (active) | – | 37.5 µM (active)
9 | CCCCCCCCCCCCCCCS(=O)(=O)Oc1ccccc1 | inactive | inactive | – | inactive | – | – | inactive | inactive | – | inactive | inactive | inactive | inactive | inactive | – | – | – | – | –
10 | CN1CCN(c2ccccc2/C=C2\SCCN(c3ccc(Cl)c(Cl)c3)C2=O)CC1 | inactive | inactive | 16.3 µM (active) | – | 6.28 µM (active) | 15 µM (active) | – | inactive | 5.49 µM (active) | – | – | – | – | – | – | 32 µM (active) | 33.3 µM (active) | – | –
11 | CN1CCC[C@H]1c1cccnc1 | inactive | inactive | – | inactive | – | – | inactive | inactive | – | inactive | inactive | inactive | inactive | inactive | – | – | – | – | –
12 | CC(C)(C)CC(C)(C)c1ccc(O)c(-n2nc3ccccc3n2)c1 | inactive | inactive | – | inactive | – | – | inactive | inactive | – | inactive | inactive | inactive | inactive | inactive | – | – | – | – | –
13 | CC[C@H](C)[C@@H](C(=O)O)n1sc2ccccc2c1=O | inactive | inactive | – | inactive | – | – | inactive | inactive | – | inactive | inactive | inactive | inactive | – | – | – | – | – | –
14 | Oc1cccc(O)c1 | inactive | inactive | – | inactive | – | – | inactive | inactive | – | inactive | inactive | inactive | inactive | inactive | – | – | – | – | –
15 | CCc1nn(C2CCCCC2)c2cc(C3(C#N)CCC(C(=O)O)CC3)ccc12 (stereo not given) | inactive | inactive | 5.08 µM (active) | inactive | 4.25 µM (active) | 5.87 µM (active) | inactive | inactive | 4.94 µM (active) | – | – | – | – | – | – | – | – | – | 39 µM (active)
16 | CCC(C)(C)C1CCC(O)CC1 (stereo not given) | inactive | inactive | – | inactive | – | – | inactive | inactive | – | inactive | inactive | inactive | inactive | – | – | – | – | – | –
